Shown are actives, neighbours in structure and some others; about 1.2% of the full set was active somewhere.
GSH bead fluor: compound fluoresces at 488/530 nm on GSH beads; AID 1776; actives 0.25% (n = 190,000); GSH beads flow cytometry, compound fluorescence 488/530 nm; hits give high values; fluorescence (KMESF) at 10 µM; in the data active = fluorescence above about 89;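 note: glutathione beads carrying GST-tagged Bcl family fusion proteins plus one bare bead set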
RGS4-Gao reg: modulates binding of RGS4 to human Galphao | P09471 | Multiplexed bead flow cytometry; actives lie on both sides | binding response (% of control), % at 10 µM | actives 0.33% (n = 220,000) | AID 1415; in the data active = binding response below about 49% or above about 150%; inactive = in between;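 note: fluorescent Galphao activated with aluminum fluoride binding bead-coupled RGS4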
Avidin fluor: compound fluoresces at 488/530 nm on avidin beads. compound fluorescence 488/530 nm, flow cytometry; hits give high values. fluorescence (KMESF) at 10 µM. actives 0.38% (n = 220,000); in the data active = fluorescence above about 47
RGS7-Gao: human RGS7-Galphao interaction regulation | P09471 | Multiplexed bead flow cytometry, RGS7-Galphao binding; actives lie on both sides | binding response (% of control), % at 10 µM | actives 0.35% (n = 220,000); in the data active = binding response below about 49% or above about 150%; inconclusive = no clear call, values can overlap the other calls; inactive = in between;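 note: fluorescent Galphao held in activated GDP-AlF4 state binding bead-coupled RGS7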
RGS8-Gao reg: human RGS8-Galphao interaction regulation; P09471; multiplexed bead flow cytometry, RGS8-Galphao binding; actives lie on both sides; response (percent of control binding), % at 10 µM; actives 0.34% (n = 220,000); in the data active = response below about 60% or above about 140%; inactive = in between;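 note: Galphao activated as the GDP aluminium fluoride complex binding bead-coupled RGS8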
RGS16-Gao HTS: regulators of human RGS16-Galphao interaction | AID 1441 | bead-based flow cytometry RGS16-Galphao binding, fluorescence; actives lie on both sides | binding response (% of control), % at 10 µM | actives 0.38% (n = 220,000);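 note: Galphao activated by GDP with aluminum fluoride before binding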
RGS-Gao: RGS4-Galphao interaction regulator (human); RGS4–Galpha-o binding response, % at 10 µM; multiplexed bead flow cytometry, RGS–Galpha-o binding; shares compounds with RGS16-Gao HTS; actives 99% (n = 1,600);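 note: fluorescently labeled Galpha-o bound to GDP with aluminium fluoride binding biotinylated RGS beads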
Target sequence (P09471 whole entry, looked up): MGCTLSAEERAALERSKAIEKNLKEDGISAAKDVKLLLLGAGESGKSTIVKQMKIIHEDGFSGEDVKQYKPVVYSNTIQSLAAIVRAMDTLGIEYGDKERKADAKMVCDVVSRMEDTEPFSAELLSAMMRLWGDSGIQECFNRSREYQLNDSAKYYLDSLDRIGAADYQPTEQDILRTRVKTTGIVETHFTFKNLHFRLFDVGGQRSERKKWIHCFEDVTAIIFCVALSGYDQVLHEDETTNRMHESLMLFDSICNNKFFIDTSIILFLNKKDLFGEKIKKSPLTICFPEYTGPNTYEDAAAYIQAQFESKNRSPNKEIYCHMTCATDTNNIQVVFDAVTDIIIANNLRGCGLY
Target sequence (P49798 whole entry, looked up): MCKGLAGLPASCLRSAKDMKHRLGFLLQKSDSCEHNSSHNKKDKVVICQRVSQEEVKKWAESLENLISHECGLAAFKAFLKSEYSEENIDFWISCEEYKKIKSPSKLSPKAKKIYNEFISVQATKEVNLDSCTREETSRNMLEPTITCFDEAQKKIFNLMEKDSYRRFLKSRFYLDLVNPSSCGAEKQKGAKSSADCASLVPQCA
Avidin counter: counter-screen: compounds disrupting biotin binding to avidin beads | inhibition, % at 10 µM | shares compounds with RGS16-Gao HTS | 1,700 tested, under 10 active | AID 1783 | streptavidin beads, fluorescein-biotin binding, flow cytometry;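 active = inhibition above 50%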;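 note: median green fluorescence of gated singlet beads compared with DMSO control wells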
RGS8-Gao confirm: confirmation of regulators of human RGS8-Galphao interaction; actives 3% (n = 1,700); shares compounds with RGS16-Gao HTS; AID 1836; binding response (% of control), % at 10 µM; bead-based flow cytometry RGS8-Galphao binding, fluorescence; actives lie on both sides; in the data active = binding response below about 72% or above about 130%; inactive = in between;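 note: Galphao activated as GDP AlF4 complex before binding bead RGS8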
RGS7-Gao confirm: RGS7-Galphao interaction regulation, single point confirmation. shares compounds with RGS16-Gao HTS. bead-based flow cytometry RGS7-Galphao binding; actives lie on both sides. response (percent of control binding), % at 10 µM. actives 7.8% (n = 1,700). AID 1837; in the data active = response below about 75% or above about 130%; inactive = in between;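 note: fluorescent Galphao activated with GDP and aluminum fluoride binding bead-coupled RGS7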
RGS16-Gao conf: confirmation of regulators of human RGS16-Galphao interaction; AID 1838; response (% of control binding), % at 10 µM; actives 4% (n = 1,700); shares compounds with RGS16-Gao HTS; bead-based flow cytometry, RGS16-Galphao binding; actives lie on both sides; in the data active = response below about 74% or above about 130%; inactive = in between;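 note: Galphao activated as the GDP aluminium fluoride complex binding bead-coupled RGS16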
RGS4-Gao confirm: RGS4-Galphao interaction regulation, single point confirmation. RGS4-Galphao binding, multiplexed bead flow cytometry; actives lie on both sides. shares compounds with RGS16-Gao HTS. binding response (% of control), % at 10 µM. actives 4% (n = 1,700); in the data active = binding response below about 74% or above about 130%; inactive = in between
RGS19-Gao conf: RGS19-Galphao interaction regulation, single point confirmation; shares compounds with RGS16-Gao HTS; bead-based flow cytometry RGS19-Galphao binding; actives lie on both sides; response (percent of control binding), % at 10 µM; actives 5% (n = 1,700); in the data active = response below about 50% or above about 160%; inactive = in between
Large screens that a line does not name were inactive (follow-up assays come after a bar, where shown); [ ] = another dose, or the depositor's remark. Unless noted, the rule behind the calls is not given here.

COC(=O)c1ccccc1NC(=O)c1cnn2c(C)cc(C)nc12	none
O=c1oc2ccccc2c(O)c1C=Nc1cccnc1	none
O=C(NCC1CC1)NC(=O)c1c(F)cccc1Cl	RGS4-Gao reg 5.7, RGS7-Gao inconclusive, RGS8-Gao reg 42, RGS16-Gao HTS 9.3 (no result: GSH bead fluor) | Avidin counter inactive | RGS8-Gao confirm inactive | RGS7-Gao confirm inactive | RGS16-Gao conf inactive | RGS4-Gao confirm inactive | RGS19-Gao conf inactive
O=C(Cc1ccccc1)NCC(=O)Nc1cccc(Br)c1	none
Cc1cc(C(=O)N2CCN(CCc3ccccc3)CC2)no1	RGS4-Gao reg 226.7[activator], RGS7-Gao 223.8[activator], RGS8-Gao reg 172.3[activator], RGS16-Gao HTS 303.4[activator] (no result: Avidin fluor) | Avidin counter inactive | RGS8-Gao confirm inactive | RGS7-Gao confirm 58.0 | RGS16-Gao conf 70.2 | RGS4-Gao confirm 73.3 | RGS19-Gao conf 39.4
CCCCn1nnc(NC(=O)c2cc3ccccc3o2)n1	RGS8-Gao reg 148[activator] | RGS-Gao 134 | Avidin counter inactive | RGS8-Gao confirm inactive | RGS7-Gao confirm inactive | RGS16-Gao conf inactive | RGS4-Gao confirm inactive | RGS19-Gao conf inactive
CC(NC(=O)C(=O)NN=C1CCCCCC1)c1ccccc1 (stereo not given)	none
COc1ccc(C(=O)N/C(=C\c2cn(S(=O)(=O)N(C)C)c3ccccc23)C(=O)NC(C)C)cc1	none
Cc1noc(C)c1C(=O)NCc1cccs1	none (no result: RGS4-Gao reg, Avidin fluor, RGS7-Gao, RGS8-Gao reg, RGS16-Gao HTS) | Avidin counter inactive | RGS8-Gao confirm inactive | RGS7-Gao confirm inactive | RGS16-Gao conf inactive | RGS4-Gao confirm inactive | RGS19-Gao conf inactive
CCN1C(=O)/C(=C/N2CCc3ccccc3C2)SC1=S	none (no result: GSH bead fluor, RGS4-Gao reg, Avidin fluor, RGS7-Gao, RGS8-Gao reg, RGS16-Gao HTS) | Avidin counter inactive | RGS8-Gao confirm inactive | RGS7-Gao confirm inactive | RGS16-Gao conf inactive | RGS4-Gao confirm inactive | RGS19-Gao conf inactive
O=C(Nc1ccccc1)N(CCCN1CCOCC1)Cc1cc2cc3c(cc2[nH]c1=O)OCCO3	none
CCCC(=O)Nc1cccc(NC(=O)c2cccc([N+](=O)[O-])c2C)c1	RGS16-Gao HTS 205[activator] | RGS-Gao 110 | Avidin counter inactive | RGS8-Gao confirm inactive | RGS7-Gao confirm inactive | RGS16-Gao conf inactive | RGS4-Gao confirm inactive | RGS19-Gao conf inactive
COC(=O)c1ccccc1NC(=O)/C=C/C(=O)O	RGS16-Gao HTS 34.5 | RGS-Gao 86.6 | Avidin counter inactive | RGS8-Gao confirm inactive | RGS7-Gao confirm inactive | RGS16-Gao conf inactive | RGS4-Gao confirm inactive | RGS19-Gao conf inactive
Cc1ccc(C(=O)NNC2=NCCC2)cc1	none
Cn1c(=O)n(Cc2ccc(Cl)cc2)c(=O)c2c1nc1n2CCN1Cc1ccco1	none

Screens: PubChem, NMMLSC
